# Experimental data taken from PubChem BioAssay.
# Several values for one entry are separate records, joined by “and”; a condition that tells them apart may be missing. Identical values can stand only once. Where a structure was tested more than once in an assay, its records may differ in their call. Activity calls are given as the source filed them.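 The calls were made as follows, unless noted: active = at least 20% inhibition of 6-phosphogluconate dehydrogenase activity; inactive = the rest.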
# Legend:
# [1] = liver-stage malaria parasite growth inhibition, primary screen, cell-based, HepG2, luciferase luminescence, HepG2 viability (AID 624349; in the data active = parasite load remaining mostly below about 12%, no sharp cut-off; inactive = mostly above about 10%;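 also: 100% = mean of DMSO negative control wells on the same plate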); conditions: P. berghei liver stage in HepG2, luciferase luminescence, concentration not given here; parasite load remaining: stronger effect = lower value; viability: measured here: HepG2 viability without parasites
# [2] = molecular target: 6-phosphogluconate dehydrogenase, decarboxylating (Homo sapiens) (UniProt P52209); assay: 6PGD enzyme inhibitors, primary screen, biochemical, human, recombinant enzyme, NADPH absorbance (AID 1159550); conditions: recombinant 6PGD, NADPH absorbance 341 nm; at 10 µM; stronger effect = higher value
# Chain of 6-phosphogluconate dehydrogenase, decarboxylating (Homo sapiens) (P52209 whole entry, looked up): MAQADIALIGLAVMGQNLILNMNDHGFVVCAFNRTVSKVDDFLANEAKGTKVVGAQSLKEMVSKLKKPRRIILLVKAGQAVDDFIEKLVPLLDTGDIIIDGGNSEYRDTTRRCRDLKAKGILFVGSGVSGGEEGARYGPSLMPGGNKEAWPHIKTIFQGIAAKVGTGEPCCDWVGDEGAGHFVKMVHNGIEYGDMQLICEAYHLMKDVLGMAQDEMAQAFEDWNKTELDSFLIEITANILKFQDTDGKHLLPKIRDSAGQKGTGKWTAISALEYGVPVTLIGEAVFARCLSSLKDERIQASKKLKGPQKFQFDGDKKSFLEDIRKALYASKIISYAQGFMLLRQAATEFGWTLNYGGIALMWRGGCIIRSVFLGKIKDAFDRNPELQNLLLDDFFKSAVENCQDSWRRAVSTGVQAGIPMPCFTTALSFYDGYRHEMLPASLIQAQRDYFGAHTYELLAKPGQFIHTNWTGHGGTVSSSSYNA
# [3] = differential killing of epithelial or mesenchymal cells, primary screen, imaging, PC-3E GFP, TEM4-18 mCherry, co-culture (AID 1345086;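 active = compounds killing one labelled cell type while sparing the other, by normalised counts and ratio limits, not self-fluorescent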;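 as to all read-outs here: cells exposed to compound for 72 h before imaging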;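 as to red/green cell ratio (normalised): normalised mesenchymal count divided by normalised epithelial count so high means epithelial killing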); conditions: imaging cell counts, at 1 µM; for red/green cell ratio (normalised): actives lie on both sides, counts scaled to control wells, 1 = unselective
# [4] = sensitizers of A549 cells to miR-34 induction, primary screen, imaging, A549 dox-inducible miR-34, nuclei and caspase counts (AID 1347080;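 active = compounds whose cell count with miR-34 switched on is under 0.7 times the count with it off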); conditions: A549 miR-34 inducible, Hoechst nuclei count, 48 h
# [5] = survival rescue of mitochondrial mutant cells in low glucose, primary screen, MELAS cybrids, Rieske KO mouse fibroblasts, CellTiter-Glo (AID 1508586;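 active = mean z-score across replicates of 1.96 or higher in either the MELAS or the Rieske mutant cell line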;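 also: z relative to plate mean and SD of compound and empty wells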)
# [6] = molecular target: Mitogen-activated protein kinase 7 (Homo sapiens) (UniProt Q13164); assay: ERK5 transactivation activators in reporter cells, primary screen, cell-based, HTS (AID 1508626;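 active = luciferase signal above three times the same-plate solvent-only control wells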;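 also: luciferase driven by Gal4-ERK5 fusion binding five Gal4 sites before minimal TATA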); conditions: HeLa Gal4-ERK5 transactivation, 18 h, at 5 µM, stronger effect = higher value
# Chain of Mitogen-activated protein kinase 7 (Homo sapiens) (Q13164 whole entry, looked up, the tested form may be a part): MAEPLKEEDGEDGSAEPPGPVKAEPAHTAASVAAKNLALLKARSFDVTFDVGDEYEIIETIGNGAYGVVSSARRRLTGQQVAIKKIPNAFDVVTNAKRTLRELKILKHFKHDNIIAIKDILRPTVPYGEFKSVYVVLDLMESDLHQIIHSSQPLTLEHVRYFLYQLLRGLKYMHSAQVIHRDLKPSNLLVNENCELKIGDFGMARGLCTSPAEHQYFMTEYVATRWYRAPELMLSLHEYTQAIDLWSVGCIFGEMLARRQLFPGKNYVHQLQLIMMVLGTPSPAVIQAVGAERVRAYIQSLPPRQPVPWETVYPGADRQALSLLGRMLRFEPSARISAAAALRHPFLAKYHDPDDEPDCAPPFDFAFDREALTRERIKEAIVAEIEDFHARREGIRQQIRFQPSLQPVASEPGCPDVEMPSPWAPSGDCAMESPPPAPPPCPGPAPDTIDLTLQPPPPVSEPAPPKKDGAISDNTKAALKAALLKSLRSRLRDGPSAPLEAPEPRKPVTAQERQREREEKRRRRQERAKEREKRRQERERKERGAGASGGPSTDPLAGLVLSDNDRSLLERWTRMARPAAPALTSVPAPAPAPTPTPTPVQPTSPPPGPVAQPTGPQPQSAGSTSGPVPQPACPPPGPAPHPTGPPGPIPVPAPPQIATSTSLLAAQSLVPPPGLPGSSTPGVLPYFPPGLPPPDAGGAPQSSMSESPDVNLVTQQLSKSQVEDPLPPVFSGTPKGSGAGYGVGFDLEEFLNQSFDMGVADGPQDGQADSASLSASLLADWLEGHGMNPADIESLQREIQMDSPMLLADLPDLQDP
# [7] = viability rescue of complex I mutant cybrids, primary screen, cell-based, galactose medium, ATP luminescence (AID 1645843;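 active = z-score of at least 1.8 in each of two replicates, scored against plate mean and spread of sample wells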;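 also: positive z means more ATP and so rescue of galactose-driven cybrid death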); conditions: complex I mutant cybrid cells, 72 h, stronger effect = higher value
# [8] = hESC survival regulators, cell-based (AID 493140; call rule not given here;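 also: cells exposed to compounds for four days before counting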); conditions: human embryonic stem cell survival screen; stronger effect = higher value
# [9] = molecular target: NAD(+) hydrolase SARM1 (Homo sapiens) (UniProt Q6SZW1); assay: SARM1 TIR NADase inhibitors, cell lysate, NAD-Glo luminescence (AID 1508614;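 active = compound whose remaining NAD level is above about 45 nM, limit read from the data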;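 also: higher remaining NAD means stronger inhibition of SARM1 NADase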); conditions: SAM-TIR HEK293T lysate NADase, at 1 µM, stronger effect = higher value
# Chain of NAD(+) hydrolase SARM1 (Homo sapiens) (Q6SZW1 whole entry, looked up): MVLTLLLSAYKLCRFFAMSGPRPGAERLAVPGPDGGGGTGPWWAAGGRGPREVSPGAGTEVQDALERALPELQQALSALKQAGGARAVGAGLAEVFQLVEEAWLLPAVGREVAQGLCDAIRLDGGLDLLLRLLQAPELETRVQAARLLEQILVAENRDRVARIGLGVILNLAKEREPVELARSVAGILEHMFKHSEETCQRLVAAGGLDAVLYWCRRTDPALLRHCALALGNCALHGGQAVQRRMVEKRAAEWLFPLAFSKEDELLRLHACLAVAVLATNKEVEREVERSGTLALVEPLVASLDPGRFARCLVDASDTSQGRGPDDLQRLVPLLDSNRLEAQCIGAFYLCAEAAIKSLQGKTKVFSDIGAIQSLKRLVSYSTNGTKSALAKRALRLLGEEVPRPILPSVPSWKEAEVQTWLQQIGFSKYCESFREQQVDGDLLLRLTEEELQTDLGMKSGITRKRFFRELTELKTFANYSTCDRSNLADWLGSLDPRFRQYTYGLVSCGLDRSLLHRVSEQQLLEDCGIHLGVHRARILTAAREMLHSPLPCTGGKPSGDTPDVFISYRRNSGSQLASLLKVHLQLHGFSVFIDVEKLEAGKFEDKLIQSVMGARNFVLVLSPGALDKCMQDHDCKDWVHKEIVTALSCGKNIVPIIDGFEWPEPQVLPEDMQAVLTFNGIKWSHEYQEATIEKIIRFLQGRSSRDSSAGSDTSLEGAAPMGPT
# [10] = measured here: epithelial PC-3E GFP cell survival
# [11] = measured here: mesenchymal TEM4-18 mCherry cell survival
# [12] = stronger effect = lower value, cell number ratio, induced over uninduced
# [13] = measured here: relative caspase fold change +Dox/-Dox
# [14] = measured here: total cells with miR-34 induction, stronger effect = lower value
# [15] = measured here: total cells without miR-34 induction
# [16] = MELAS cybrid survival, CellTiter-Glo 48 h, stronger effect = higher value
# [17] = Rieske KO mouse fibroblast survival, CellTiter-Glo 72 h
compound,measurement,setting,value
CCCCCCCCCCCC1=C(O)C(=O)C=C(O)C1=O,parasite load remaining,[1],136% (inactive)
same,viability,[1],84.4%
same,inhibition,[2],15% (inactive)
same,red/green cell ratio (normalised),[3],0.91 (inactive)
same,normalised cell number,[3]; [10],1.09
same,normalised cell number,[3]; [11],1
same,fold change,[4]; [12],0.793 (inactive) and 1.27 (inactive)
same,fold change,[4]; [13],2.63 and 0.764
same,cell count,[4]; [14],7270 and 2440
same,cell count,[4]; [15],9160 and 1930
same,z-score,[5]; [16],-0.242 (inactive)
same,z-score,[5]; [17],-0.154
same,luciferase signal,[6],40 AU (inactive)
same,z-score,[7],-0.595 (inactive)
COc1cc(-c2coc3cc(OCc4ccccc4)c(OC)c(O)c3c2=O)cc(OCc2ccccc2)c1OC,inhibition,[2],16.5% (inactive)
same,red/green cell ratio (normalised),[3],0.82 (inactive)
same,normalised cell number,[3]; [10],1.05
same,normalised cell number,[3]; [11],0.86
COc1ccc(-c2cc(=O)c3c(O)cc(O)c(-c4cc(-c5cc(=O)c6c(O)cc(O)cc6o5)ccc4OC)c3o2)cc1,inhibition,[2],10.8% (inactive)
same,red/green cell ratio (normalised),[3],0.98 (inactive)
same,normalised cell number,[3]; [10],0.79
same,normalised cell number,[3]; [11],0.78
COc1ccc(C(=O)c2ccc(O)cc2)c(O)c1O,inhibition,[2],-5.23% (inactive)
same,red/green cell ratio (normalised),[3],1.05 (inactive)
same,normalised cell number,[3]; [10],0.85
same,normalised cell number,[3]; [11],0.89
C=CCCCCCCCCCCCC(O)CC(O)CO (centres undefined) (tested in a mixture with another compound),inhibition,[2],-8.17% (inactive)
same,red/green cell ratio (normalised),[3],0.87 (inactive)
same,normalised cell number,[3]; [10],1.32
same,normalised cell number,[3]; [11],1.14
COc1cc(OC)c(-c2c(OC)cc(OC)cc2OC)c(OC)c1,inhibition,[2],11.7% (inactive)
same,red/green cell ratio (normalised),[3],1.06 (inactive)
same,normalised cell number,[3]; [10],0.99
same,normalised cell number,[3]; [11],1.04
COc1cc(-c2coc3cc(OCc4ccccc4)c(OC)c(O)c3c2=O)cc(O)c1OC,inhibition,[2],9.07% (inactive)
same,red/green cell ratio (normalised),[3],0.97 (inactive)
same,normalised cell number,[3]; [10],1.1
same,normalised cell number,[3]; [11],1.07
COc1cccc(-c2cc(=O)c3ccc(OC)cc3o2)c1,inhibition,[2],-2.44% (inactive)
same,red/green cell ratio (normalised),[3],1.01 (inactive)
same,normalised cell number,[3]; [10],1.02
same,normalised cell number,[3]; [11],1.03
O=C(O[C@@H]1Cc2c(O)cc(O)cc2O[C@@H]1c1cc(O)c(O)c(O)c1-c1c([C@H]2Oc3cc(O)cc(O)c3C[C@H]2OC(=O)c2cc(O)c(O)c(O)c2)cc(O)c(O)c1O)c1cc(O)c(O)c(O)c1,inhibition,[2],-4.6% (inactive)
same,red/green cell ratio (normalised),[3],1.06 (inactive)
same,normalised cell number,[3]; [10],0.89
same,normalised cell number,[3]; [11],0.94
CC1CC[C@@]2(OC1)O[C@H]1CC3C4CC[C@@H]5C[C@@H](O)CC[C@]5(C)C4CC[C@]3(C)[C@H]1[C@@H]2C (some centres undefined),inhibition,[2],-2.11% (inactive)
same,red/green cell ratio (normalised),[3],1.16 (inactive)
same,normalised cell number,[3]; [10],1.03
same,normalised cell number,[3]; [11],1.2
O=C1CC(c2ccccc2)Oc2ccccc21 (centres undefined),inhibition,[2],1.48% (inactive)
same,red/green cell ratio (normalised),[3],0.93 (inactive)
same,normalised cell number,[3]; [10],1.14
same,normalised cell number,[3]; [11],1.06
COc1cccc(-c2cc(=O)c3cc(OC)ccc3o2)c1,inhibition,[2],-1.86% (inactive)
same,red/green cell ratio (normalised),[3],1.05 (inactive)
same,normalised cell number,[3]; [10],0.89
same,normalised cell number,[3]; [11],0.94
O=c1cc(-c2ccc(O)cc2)oc2cc(O)cc(O)c12,survival,[8],17.8 (inactive)
same,parasite load remaining,[1],95.8% (inactive) and 11.3% (inactive) and 116% (inactive)
same,viability,[1],94.9% and 100% and 77.5%
same,inhibition,[2],-0.0494% (inactive)
same,red/green cell ratio (normalised),[3],0.91 (inactive)
same,normalised cell number,[3]; [10],1.2
same,normalised cell number,[3]; [11],1.09
same,z-score,[5]; [16],-0.412 (inactive)
same,z-score,[5]; [17],0.346
same,luciferase signal,[6],64 AU (inactive)
same,z-score,[7],2.56 (active) and -0.305 (inactive)
CC(C)CCCC(C)[C@H]1CCC2C3CC=C4CC(=O)CC[C@]4(C)C3CC[C@@]21C (some centres undefined),inhibition,[2],11.7% (inactive)
same,red/green cell ratio (normalised),[3],0.87 (inactive)
same,normalised cell number,[3]; [10],1.01
same,normalised cell number,[3]; [11],0.88
CC(=O)/C(=C\c1ccccc1)CC(=O)O,inhibition,[2],3.72% (inactive)
same,red/green cell ratio (normalised),[3],0.99 (inactive)
same,normalised cell number,[3]; [10],1.18
same,normalised cell number,[3]; [11],1.16
CC1NC(=O)NC1=O (centres undefined),inhibition,[2],-12% (inactive)
same,red/green cell ratio (normalised),[3],0.85 (inactive)
same,normalised cell number,[3]; [10],0.94
same,normalised cell number,[3]; [11],0.79
CN1C[C@H](C(=O)N[C@]2(C)O[C@@]3(O)[C@@H]4CCCN4C(=O)[C@H](Cc4ccccc4)N3C2=O)C[C@@H]2c3cccc4[nH]cc(c34)C[C@H]21,survival,[8],19.1 (inactive)
same,parasite load remaining,[1],81.1% (inactive) and 61.1% (inactive) and 32.5% (inactive)
same,viability,[1],69.3% and 88.9% and 89.9%
same,inhibition,[2],6.21% (inactive)
same,red/green cell ratio (normalised),[3],1.38 (inactive)
same,normalised cell number,[3]; [10],1.07
same,normalised cell number,[3]; [11],1.48
same,fold change,[4]; [12],1.02 (inactive) and 0.955 (inactive) and 0.914 (inactive)
same,fold change,[4]; [13],1.31 and 1.01 and 2.52
same,cell count,[4]; [14],7530 and 7990 and 11700
same,cell count,[4]; [15],7390 and 8360 and 12800
same,remaining NAD,[9],10 nM (inactive)
same,luciferase signal,[6],32 AU (inactive)
same,z-score,[7],-0.125 (inactive) and -0.835 (inactive)
O=C(O)c1cccnc1C(=O)O,parasite load remaining,[1],83.9% (inactive)
same,viability,[1],75.4%
same,inhibition,[2],2.35% (inactive)
same,red/green cell ratio (normalised),[3],0.71 (inactive)
same,normalised cell number,[3]; [10],1.39
same,normalised cell number,[3]; [11],0.99
same,fold change,[4]; [12],0.98 (inactive) and 0.953 (inactive)
same,fold change,[4]; [13],1.66 and 1.07
same,cell count,[4]; [14],9820 and 8590
same,cell count,[4]; [15],10000 and 9010
same,luciferase signal,[6],84 AU (inactive)
same,z-score,[7],0.32 (inactive) and -0.225 (inactive)
CC(C)=CCCC1(C)C=Cc2c(O)c3c(c(CC=C(C)C)c2O1)OC12C(=CCCC1C(C)(C)O[C@@]2(C/C=C(\C)C(=O)O)C(=O)O)C3=O (some centres undefined),inhibition,[2],0.371% (inactive)
same,red/green cell ratio (normalised),[3],0.93 (inactive)
same,normalised cell number,[3]; [10],1.16
same,normalised cell number,[3]; [11],1.08
Cc1cc(=O)oc2cc(O)cc(O)c12,inhibition,[2],3.6% (inactive)
same,red/green cell ratio (normalised),[3],0.8 (inactive)
same,normalised cell number,[3]; [10],1.18
same,normalised cell number,[3]; [11],0.94
CC(=O)c1ccc[nH]1,inhibition,[2],13.8% (inactive)
same,red/green cell ratio (normalised),[3],0.97 (inactive)
same,normalised cell number,[3]; [10],1.06
same,normalised cell number,[3]; [11],1.03
